Out of some 50,000 compounds screened, about 350 (0.7%) were called active. The full list was thinned out, with actives kept by preference. Values without a mark were called inactive. Rule as the data show it: active = inhibition above about 60%; inactive = the rest.
molecular target: Dual specificity protein phosphatase 3 (Homo sapiens) (UniProt P51452); experiment: VHR1 phosphatase inhibitors, primary screen, biochemical, colorimetric, HTS (AID 1992); conditions: recombinant VHR phosphatase, colorimetric substrate read-out; at 20 µM; stronger effect = higher value
Sequence (P51452 whole entry, looked up): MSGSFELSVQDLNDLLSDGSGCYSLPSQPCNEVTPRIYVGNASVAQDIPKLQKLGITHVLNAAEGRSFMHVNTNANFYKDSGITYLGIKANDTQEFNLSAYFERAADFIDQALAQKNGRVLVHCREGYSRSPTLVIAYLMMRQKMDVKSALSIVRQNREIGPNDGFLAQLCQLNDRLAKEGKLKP

SMILES	inhibition
CC(=O)Nc1ccc(S(=O)(=O)Nc2cccc(-c3nc4ccccc4[nH]3)c2)cc1	-3%
Cc1ccc(-c2cc(C(=O)N3CC(C)CC(C)C3)c3ccccc3n2)cc1C (stereo not drawn)	30.2%
C=CCN1C(=O)/C(=C\c2cc(OC)c(O)c([N+](=O)[O-])c2)C(=O)NC1=S	3.8%
Cc1ncc(C[n+]2csc3ccccc32)c(N)n1	23.5%
O=C1N/C(=N/N=C/c2ccc3c(c2)OCO3)SC1c1ccccc1 (stereo not drawn)	-3.2%
CC(=Nc1cc(Cl)ccc1O)c1c(-c2ccccc2)[nH]n(-c2nc3ccccc3s2)c1=O	2.5%
O=C(Nc1cccc2ccccc12)c1ccc(-c2ccccc2)cc1	-1.1%
O=S(=O)(O)c1nc2ccccc2n1-c1ccccc1	91.8% (active)
O=C(O)c1cc(-c2ccc(/C=N/Nc3ccc(Cl)c(Cl)c3)o2)ccc1Cl	89.1% (active)
O=C1N=c2ccc(I)cc2=C1c1[nH]c(=S)[nH]c1O	-37.4%
CCC(=O)N(CCC1(c2ccc(F)cc2)CCOC(C)(C)C1)Cc1ccc(OC)c(OC)c1 (stereo not drawn)	-8.3%
COc1ccccc1C1CC(c2ccc(F)cc2)=NN1c1ccccc1 (stereo not drawn)	-3.2%
COc1cc(C(=O)Nc2cccc3nsnc23)cc(OC)c1OC	-4.9%
CC(NC(=O)C1CC(=O)N(c2ccc(Br)cc2)C1)c1ccccc1 (stereo not drawn)	16.1%
Nc1nnc(SCC(=O)NCc2ccccc2)s1	-7%
CC1=C(C(=O)c2ccccc2)C(c2ccc([N+](=O)[O-])cc2)NC(=O)N1 (stereo not drawn)	-1.5%
NC(=O)C1CCN(S(=O)(=O)c2ccc3ccccc3c2)CC1	-3.8%
O=C(Nc1cc(C(F)(F)F)cc(C(F)(F)F)c1)c1ccco1	-7.4%
O=C(CCc1n[nH]c(=O)[nH]c1=O)N/N=C/c1ccc([N+](=O)[O-])cc1	-17.4%
CC(=O)Nc1ccc(N2C(=O)C3C4C=CC(CC4)C3C2=O)cc1 (stereo not drawn)	-14%
COc1ccc(Nc2ncnc3ccc(Br)cc23)cc1	0.8%
CC(=O)N1c2ccc3ccccc3c2C2C=CCC2C1c1ccc(F)cc1 (stereo not drawn)	-6.5%
COc1ccc(N2C(=O)C=CC2=O)c([N+](=O)[O-])c1	58.9% (active)
CCCCCCOc1ccc(/C=C2/C(=O)ON=C2c2ccccc2)cc1	1.2%
C=CCN1C(=O)/C(=C\c2cccn2-c2cccc([N+](=O)[O-])c2)C(=O)NC1=S	85.9% (active)

SMILES	inhibition
Cc1ccc(C)c(NC(=O)CN(c2ccc(F)cc2)S(=O)(=O)c2ccccc2)c1	-21.2%
Cn1/c(=N/N=C/c2cc(Br)ccc2O)sc2ccccc21	114% (active)
CC(C)CN1C(=O)/C(=C/c2cccc(Oc3ccccc3)c2)SC1=S	-0.1%
O=C1C2C(C(=O)N1/N=C/C=C/c1ccccc1)C1C=CC2C12CC2 (stereo not drawn)	-11.9%
O=C(c1nn2c(c1Cl)NC(c1ccc(F)cc1)CC2C(F)(F)F)N1CCN(Cc2ccccc2)CC1 (stereo not drawn)	-2.9%
O=C(/C=C\Nc1ccccn1)c1ccc2c(c1)OCO2	-7.8%
CC(C)(C)OC(=O)NC(Cc1c[nH]c2ccccc12)C(=O)N1CCOCC1 (stereo not drawn)	4.4%
CCOc1ccc(-n2c(O)c(C=C3C=CC=N3)c(=O)[nH]c2=O)cc1	3%
CCOC(=O)c1c(NC(=O)c2ccccc2OC)sc(C(=O)Nc2ccccc2F)c1C	-11.7%
CCn1c(=O)c(C(=O)Nc2ccccc2Br)c(O)c2ccccc21	-20.9%
CSc1nc(SC)c2c3c(sc2n1)COC(C)(C)C3	4.5%
O=C1C=CC(=O)N1Nc1c(Cl)cc(Cl)cc1Cl	102% (active)
O=[N+]([O-])c1nonc1NCn1nnc2ccccc21	-8%
O=C(CSc1nc2ccccc2c(=O)n1-c1ccccc1)Nc1ccccc1	-19.9%
CCOC(=O)c1c(NC(=O)C23CC4CC(CC(C4)C2)C3)sc(C(=O)Nc2ccccc2OC)c1C	120% (active)
COc1ccc(N2C(=O)c3cccc4c(NC(CO)(CO)CO)ccc(c34)C2=O)cc1	-0.7%
Cc1ccc2c(N)c(C(=O)c3ccccc3)sc2n1	-19.7%
Cc1cccc(NC(=O)CCCOc2ccccc2)c1C	-23.5%
COC(=O)C1=NNC2(C)C(=O)N(c3ccccc3OC)C(=O)C12 (stereo not drawn)	97% (active)
N#C/C(=C\c1cn(CC(=O)Nc2ccccc2)c2ccccc12)C(=O)Nc1ccc(F)cc1	23.2%
Cc1cc2c(cc1C)-c1nc3ccccc3c(=O)n1C(C)(C)C2	-9.1%
Cc1ccc(C(=O)NCCNc2ccc([N+](=O)[O-])cc2Cl)cc1	-20.4%
CCc1cccc(CC)c1NC(=O)c1ccccc1OC	2.4%
COc1cc(NC(=O)c2ccc(-c3ccc([N+](=O)[O-])cc3C)o2)ccc1NC(=O)c1ccco1	-3.8%
CCN(C=NC1=NN(c2ccccc2)CC1)CC	2.7%

SMILES	inhibition
Cc1[nH]n(-c2ccc(Cl)cc2)c(=O)c1/C=N/NC(=O)c1ccccc1[N+](=O)[O-]	-37.1%
O=[N+]([O-])c1ccc(OCC(O)Cn2cnc3ccccc32)cc1 (stereo not drawn)	39%
Oc1ccc(Br)cc1/C=N/Nc1ccccn1	-11%
Cc1c(C#N)sc2nc(-c3ccccc3)nc(/N=C/N(C)C)c12	-22.8%
COc1ccc([N+](=O)[O-])cc1NC(=O)CCc1ccccc1	-10.6%
COc1ccccc1NC(=O)C1=C(C)Nc2sc(C#N)c(N)c2C1c1ccco1 (stereo not drawn)	4.4%
O=C1C(=O)N(Cc2ccccc2)C2C=CC=CC12 (stereo not drawn)	7.6%
CCOC(=O)c1ccc(NC(=O)/C(C#N)=C2\NC(C)(C)Cc3ccccc32)cc1	-14%
COc1ccc(OC)c(-n2c(O)c(C=Nc3cccc(C)c3)c(=O)[nH]c2=O)c1	-17.5%
COc1ccc(NC(=O)C2=C(C)NC(=O)NC2c2ccc(OC)cc2)cc1 (stereo not drawn)	24.2%
COc1ccc(N2C(=O)C3C4C=CC(C4=C(C)C)C3C2=O)c([N+](=O)[O-])c1 (stereo not drawn)	4.6%
CCN(CC)C(=O)CSc1nc(O)c(Cc2ccccc2)c(=O)n1-c1ccc(OC)cc1	26.5%
COc1cccc(C2/C(=C(\O)c3ccc(Cl)cc3)C(=O)C(=O)N2c2cccnc2)c1 (stereo not drawn)	-0.3%
COC(=O)c1ccc(/C=N/Nc2nncc(-c3ccccc3)n2)cc1	-34%
CC(=O)c1sc(NC(=O)c2cc(Cl)ccc2[N+](=O)[O-])nc1C	4.8%
Cc1nc2cc(-c3ccc(Br)cc3)[nH]n2c(=O)c1C	10.2%
CCCOC(=O)c1ccc(NC(=O)c2ccc(OCc3ccccc3)cc2)cc1	109% (active)
CCOC(=O)C1=C(C)N=c2s/c(=C\c3cc(OC)c(O)c(OC)c3)c(=O)n2C1c1ccccc1 (stereo not drawn)	35.5%
CCOC(=O)C1=C(O)/C(=C\c2cccc([N+](=O)[O-])c2)SC1=Nc1ccc(OC)cc1	-20.7%
Nc1nnc(CCC(=O)c2ccccc2)s1	78.1% (active)
O=C(O)CCCCCN1C(=O)C(=O)/C(=C(/O)c2ccc(F)cc2)C1c1cccc([N+](=O)[O-])c1 (stereo not drawn)	5%
Cc1ccc(C2=C/C(=C\c3cccnc3)C(=O)O2)cc1	14.8%
Cc1cc(C(=O)N/N=C/c2ccc(Br)c([N+](=O)[O-])c2)n[nH]1	-1.6%

Source: PubChem BioAssay AID1992 (Sanford-Burnham Center for Chemical Genomics, 2009)
